# Experimental data as given in ChEMBL document CHEMBL1961873, “Compounds: GSK PKIS; Assays: Nanosyn kinase panel” (2012).
# Experiments:
# [1] = target: Protein kinase C gamma type (Homo sapiens) (UniProt P05129); settings: at 1 µM;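 also: each value is an averaged percent inhibition of the enzyme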
# [2] = target: T1, Protein kinase C iota type (Homo sapiens) (UniProt P41743); settings: at 0.1 µM
# T1 sequence (whole entry): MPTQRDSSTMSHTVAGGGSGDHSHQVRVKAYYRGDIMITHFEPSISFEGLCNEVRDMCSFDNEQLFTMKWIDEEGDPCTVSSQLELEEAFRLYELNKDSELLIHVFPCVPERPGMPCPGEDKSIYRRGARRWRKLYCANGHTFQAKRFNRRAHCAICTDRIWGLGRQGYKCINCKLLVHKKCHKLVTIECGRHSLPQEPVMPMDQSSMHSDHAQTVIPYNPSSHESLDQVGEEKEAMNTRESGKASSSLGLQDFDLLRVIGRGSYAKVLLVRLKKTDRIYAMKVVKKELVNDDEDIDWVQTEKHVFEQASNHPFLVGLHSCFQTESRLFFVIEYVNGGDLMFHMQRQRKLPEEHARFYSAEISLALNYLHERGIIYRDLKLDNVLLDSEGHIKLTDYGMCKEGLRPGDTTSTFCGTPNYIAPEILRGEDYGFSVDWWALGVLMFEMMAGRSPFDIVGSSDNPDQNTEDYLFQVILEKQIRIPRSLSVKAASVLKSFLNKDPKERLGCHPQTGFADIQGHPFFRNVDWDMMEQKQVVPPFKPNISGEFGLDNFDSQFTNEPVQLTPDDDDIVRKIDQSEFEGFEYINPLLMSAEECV
# [3] = target: T1, Protein kinase C iota type (Homo sapiens); settings: at 1 µM
# [4] = target: Protein kinase C theta type (Homo sapiens) (UniProt Q04759); settings: at 0.1 µM
# [5] = target: Protein kinase C theta type (Homo sapiens) (UniProt Q04759); settings: at 1 µM
# [6] = target: Protein kinase C beta type (Homo sapiens) (UniProt P05771); settings: at 0.1 µM
# [7] = target: Protein kinase C beta type (Homo sapiens) (UniProt P05771); settings: at 1 µM
# [8] = target: T2, Serine/threonine-protein kinase D1 (Homo sapiens) (UniProt Q15139); settings: at 0.1 µM
# T2 sequence (whole entry): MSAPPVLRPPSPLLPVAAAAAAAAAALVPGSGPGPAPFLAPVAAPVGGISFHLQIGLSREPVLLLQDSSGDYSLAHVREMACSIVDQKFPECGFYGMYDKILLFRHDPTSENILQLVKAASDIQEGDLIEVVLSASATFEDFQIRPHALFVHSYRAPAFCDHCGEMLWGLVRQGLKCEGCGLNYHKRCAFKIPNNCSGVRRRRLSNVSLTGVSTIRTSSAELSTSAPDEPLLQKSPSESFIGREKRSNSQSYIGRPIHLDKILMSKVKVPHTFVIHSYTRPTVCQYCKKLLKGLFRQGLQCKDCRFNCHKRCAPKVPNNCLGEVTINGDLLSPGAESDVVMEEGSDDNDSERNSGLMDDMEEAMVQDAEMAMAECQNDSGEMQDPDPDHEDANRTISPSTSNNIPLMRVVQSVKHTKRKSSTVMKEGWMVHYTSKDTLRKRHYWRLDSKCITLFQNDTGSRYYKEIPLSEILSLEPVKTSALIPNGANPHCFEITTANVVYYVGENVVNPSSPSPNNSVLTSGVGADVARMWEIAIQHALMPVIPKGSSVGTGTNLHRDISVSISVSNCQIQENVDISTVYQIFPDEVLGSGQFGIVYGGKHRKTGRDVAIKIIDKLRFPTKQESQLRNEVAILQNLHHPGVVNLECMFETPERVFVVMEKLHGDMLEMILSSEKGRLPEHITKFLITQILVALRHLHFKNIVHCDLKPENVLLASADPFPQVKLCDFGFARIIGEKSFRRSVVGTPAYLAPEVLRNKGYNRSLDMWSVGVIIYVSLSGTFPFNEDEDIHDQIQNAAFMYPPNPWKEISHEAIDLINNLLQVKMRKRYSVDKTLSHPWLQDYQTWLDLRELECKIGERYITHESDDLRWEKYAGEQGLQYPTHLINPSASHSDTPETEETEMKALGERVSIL
# [9] = target: T2, Serine/threonine-protein kinase D1 (Homo sapiens); settings: at 1 µM
# [10] = target: T3, Serine/threonine-protein kinase D2 (Homo sapiens) (UniProt Q9BZL6); settings: at 0.1 µM
# T3 sequence (whole entry): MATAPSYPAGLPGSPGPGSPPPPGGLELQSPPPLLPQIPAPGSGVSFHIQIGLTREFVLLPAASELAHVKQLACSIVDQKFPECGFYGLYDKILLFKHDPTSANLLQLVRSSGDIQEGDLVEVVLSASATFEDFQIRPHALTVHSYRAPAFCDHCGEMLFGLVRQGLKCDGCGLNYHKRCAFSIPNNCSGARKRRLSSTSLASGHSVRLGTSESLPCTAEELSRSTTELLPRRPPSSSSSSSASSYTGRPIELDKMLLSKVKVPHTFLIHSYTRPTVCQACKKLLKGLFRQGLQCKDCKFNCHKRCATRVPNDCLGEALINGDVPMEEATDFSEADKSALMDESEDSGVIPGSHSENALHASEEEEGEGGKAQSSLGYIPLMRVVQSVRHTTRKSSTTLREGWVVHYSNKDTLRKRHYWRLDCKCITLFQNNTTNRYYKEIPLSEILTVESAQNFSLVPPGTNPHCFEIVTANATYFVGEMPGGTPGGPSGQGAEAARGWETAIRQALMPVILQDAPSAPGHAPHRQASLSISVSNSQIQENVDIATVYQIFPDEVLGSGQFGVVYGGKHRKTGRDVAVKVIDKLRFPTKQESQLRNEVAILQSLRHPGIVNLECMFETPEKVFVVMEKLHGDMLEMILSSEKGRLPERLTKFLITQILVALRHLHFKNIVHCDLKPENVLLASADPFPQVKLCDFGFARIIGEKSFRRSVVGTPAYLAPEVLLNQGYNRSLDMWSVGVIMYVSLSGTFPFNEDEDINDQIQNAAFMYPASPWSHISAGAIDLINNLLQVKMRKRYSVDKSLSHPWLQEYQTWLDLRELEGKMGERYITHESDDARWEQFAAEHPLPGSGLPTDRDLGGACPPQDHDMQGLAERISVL
# [11] = target: T3, Serine/threonine-protein kinase D2 (Homo sapiens); settings: at 1 µM
# [12] = target: T4, Serine/threonine-protein kinase D3 (Homo sapiens) (UniProt O94806); settings: at 0.1 µM
# T4 sequence (whole entry): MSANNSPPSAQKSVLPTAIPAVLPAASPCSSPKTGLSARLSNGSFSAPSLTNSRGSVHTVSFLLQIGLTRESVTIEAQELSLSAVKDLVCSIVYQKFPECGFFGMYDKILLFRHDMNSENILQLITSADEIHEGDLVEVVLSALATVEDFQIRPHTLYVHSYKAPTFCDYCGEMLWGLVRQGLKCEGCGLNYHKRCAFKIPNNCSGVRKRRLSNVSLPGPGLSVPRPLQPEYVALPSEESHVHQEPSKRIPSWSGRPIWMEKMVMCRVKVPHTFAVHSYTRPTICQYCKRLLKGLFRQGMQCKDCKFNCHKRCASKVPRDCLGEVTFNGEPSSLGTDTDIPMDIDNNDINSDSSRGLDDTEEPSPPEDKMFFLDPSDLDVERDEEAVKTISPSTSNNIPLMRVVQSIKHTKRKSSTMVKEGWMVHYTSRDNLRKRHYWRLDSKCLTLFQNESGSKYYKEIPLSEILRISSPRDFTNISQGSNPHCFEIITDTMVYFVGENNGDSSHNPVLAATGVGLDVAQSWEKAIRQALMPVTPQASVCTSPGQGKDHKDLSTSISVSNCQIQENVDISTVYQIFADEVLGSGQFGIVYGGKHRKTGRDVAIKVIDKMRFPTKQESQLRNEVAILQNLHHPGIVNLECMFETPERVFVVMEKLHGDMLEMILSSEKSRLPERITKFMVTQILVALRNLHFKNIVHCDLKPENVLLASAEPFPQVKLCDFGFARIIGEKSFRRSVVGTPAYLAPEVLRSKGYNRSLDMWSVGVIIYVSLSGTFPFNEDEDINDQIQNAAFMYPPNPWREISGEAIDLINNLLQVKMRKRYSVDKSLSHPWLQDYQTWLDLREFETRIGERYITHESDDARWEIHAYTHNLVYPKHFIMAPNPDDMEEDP
# [13] = target: T4, Serine/threonine-protein kinase D3 (Homo sapiens); settings: at 1 µM
# [14] = target: T5, cGMP-dependent protein kinase 1 (Homo sapiens) (UniProt Q13976); settings: at 0.1 µM
# T5 sequence (whole entry): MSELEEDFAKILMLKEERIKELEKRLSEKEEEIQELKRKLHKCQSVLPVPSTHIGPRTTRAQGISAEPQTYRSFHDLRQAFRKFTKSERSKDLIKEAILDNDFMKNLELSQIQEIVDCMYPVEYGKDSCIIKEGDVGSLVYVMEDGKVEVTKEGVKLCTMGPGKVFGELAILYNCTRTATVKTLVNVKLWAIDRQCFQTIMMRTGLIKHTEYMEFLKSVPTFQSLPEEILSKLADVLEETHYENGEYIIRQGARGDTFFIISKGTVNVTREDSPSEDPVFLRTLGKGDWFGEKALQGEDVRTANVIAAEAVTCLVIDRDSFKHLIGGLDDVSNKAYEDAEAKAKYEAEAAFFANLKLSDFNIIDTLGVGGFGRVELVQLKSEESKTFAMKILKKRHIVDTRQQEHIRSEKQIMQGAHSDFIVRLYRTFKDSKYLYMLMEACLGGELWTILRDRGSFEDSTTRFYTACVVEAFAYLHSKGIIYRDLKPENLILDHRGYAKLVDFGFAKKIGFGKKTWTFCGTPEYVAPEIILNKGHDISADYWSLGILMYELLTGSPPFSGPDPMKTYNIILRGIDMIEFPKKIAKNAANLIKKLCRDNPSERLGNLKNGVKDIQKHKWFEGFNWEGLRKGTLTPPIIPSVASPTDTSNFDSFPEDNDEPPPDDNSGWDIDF
# [15] = target: T5, cGMP-dependent protein kinase 1 (Homo sapiens); settings: at 1 µM
# [16] = target: T6, cGMP-dependent protein kinase 2 (Homo sapiens) (UniProt Q13237); settings: at 0.1 µM
# T6 sequence (whole entry): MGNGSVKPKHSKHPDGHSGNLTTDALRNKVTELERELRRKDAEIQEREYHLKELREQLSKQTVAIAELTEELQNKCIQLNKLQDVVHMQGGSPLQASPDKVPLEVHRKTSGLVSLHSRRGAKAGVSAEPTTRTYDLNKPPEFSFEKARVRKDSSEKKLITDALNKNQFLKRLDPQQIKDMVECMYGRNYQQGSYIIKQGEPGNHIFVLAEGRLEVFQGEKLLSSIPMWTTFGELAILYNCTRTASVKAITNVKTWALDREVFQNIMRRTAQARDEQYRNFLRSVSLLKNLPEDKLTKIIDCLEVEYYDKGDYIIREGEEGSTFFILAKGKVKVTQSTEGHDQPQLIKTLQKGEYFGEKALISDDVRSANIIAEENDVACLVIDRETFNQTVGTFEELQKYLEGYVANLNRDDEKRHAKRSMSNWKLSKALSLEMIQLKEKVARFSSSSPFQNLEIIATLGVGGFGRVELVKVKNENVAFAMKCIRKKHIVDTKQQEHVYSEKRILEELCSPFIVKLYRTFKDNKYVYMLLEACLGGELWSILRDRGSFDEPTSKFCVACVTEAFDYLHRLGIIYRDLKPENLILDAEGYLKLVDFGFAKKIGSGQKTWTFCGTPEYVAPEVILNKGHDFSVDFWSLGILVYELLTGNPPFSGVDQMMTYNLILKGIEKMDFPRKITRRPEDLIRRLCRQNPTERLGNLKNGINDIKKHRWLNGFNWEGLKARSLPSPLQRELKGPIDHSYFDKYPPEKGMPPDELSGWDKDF
# [17] = target: T6, cGMP-dependent protein kinase 2 (Homo sapiens); settings: at 1 µM
# [18] = target: T7, cAMP-dependent protein kinase catalytic subunit PRKX (Homo sapiens) (UniProt P51817); settings: at 0.1 µM
# T7 sequence (whole entry): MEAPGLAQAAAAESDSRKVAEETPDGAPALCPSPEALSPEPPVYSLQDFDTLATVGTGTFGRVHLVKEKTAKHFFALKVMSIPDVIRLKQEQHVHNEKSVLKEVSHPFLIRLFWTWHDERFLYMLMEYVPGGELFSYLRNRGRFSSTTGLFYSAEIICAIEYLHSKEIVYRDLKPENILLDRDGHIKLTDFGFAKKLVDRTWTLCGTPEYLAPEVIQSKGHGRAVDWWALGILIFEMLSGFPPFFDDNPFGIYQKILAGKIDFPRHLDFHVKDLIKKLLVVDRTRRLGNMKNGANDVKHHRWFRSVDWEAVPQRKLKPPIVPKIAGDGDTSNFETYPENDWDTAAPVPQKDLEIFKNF
# [19] = target: T7, cAMP-dependent protein kinase catalytic subunit PRKX (Homo sapiens); settings: at 1 µM
# [20] = target: Rho-associated protein kinase 1 (Homo sapiens) (UniProt Q13464); settings: at 0.1 µM;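 also: values are mean percent inhibition of ROCK1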
# Chain of Rho-associated protein kinase 1 (Homo sapiens) (Q13464 2-1354 limits assumed): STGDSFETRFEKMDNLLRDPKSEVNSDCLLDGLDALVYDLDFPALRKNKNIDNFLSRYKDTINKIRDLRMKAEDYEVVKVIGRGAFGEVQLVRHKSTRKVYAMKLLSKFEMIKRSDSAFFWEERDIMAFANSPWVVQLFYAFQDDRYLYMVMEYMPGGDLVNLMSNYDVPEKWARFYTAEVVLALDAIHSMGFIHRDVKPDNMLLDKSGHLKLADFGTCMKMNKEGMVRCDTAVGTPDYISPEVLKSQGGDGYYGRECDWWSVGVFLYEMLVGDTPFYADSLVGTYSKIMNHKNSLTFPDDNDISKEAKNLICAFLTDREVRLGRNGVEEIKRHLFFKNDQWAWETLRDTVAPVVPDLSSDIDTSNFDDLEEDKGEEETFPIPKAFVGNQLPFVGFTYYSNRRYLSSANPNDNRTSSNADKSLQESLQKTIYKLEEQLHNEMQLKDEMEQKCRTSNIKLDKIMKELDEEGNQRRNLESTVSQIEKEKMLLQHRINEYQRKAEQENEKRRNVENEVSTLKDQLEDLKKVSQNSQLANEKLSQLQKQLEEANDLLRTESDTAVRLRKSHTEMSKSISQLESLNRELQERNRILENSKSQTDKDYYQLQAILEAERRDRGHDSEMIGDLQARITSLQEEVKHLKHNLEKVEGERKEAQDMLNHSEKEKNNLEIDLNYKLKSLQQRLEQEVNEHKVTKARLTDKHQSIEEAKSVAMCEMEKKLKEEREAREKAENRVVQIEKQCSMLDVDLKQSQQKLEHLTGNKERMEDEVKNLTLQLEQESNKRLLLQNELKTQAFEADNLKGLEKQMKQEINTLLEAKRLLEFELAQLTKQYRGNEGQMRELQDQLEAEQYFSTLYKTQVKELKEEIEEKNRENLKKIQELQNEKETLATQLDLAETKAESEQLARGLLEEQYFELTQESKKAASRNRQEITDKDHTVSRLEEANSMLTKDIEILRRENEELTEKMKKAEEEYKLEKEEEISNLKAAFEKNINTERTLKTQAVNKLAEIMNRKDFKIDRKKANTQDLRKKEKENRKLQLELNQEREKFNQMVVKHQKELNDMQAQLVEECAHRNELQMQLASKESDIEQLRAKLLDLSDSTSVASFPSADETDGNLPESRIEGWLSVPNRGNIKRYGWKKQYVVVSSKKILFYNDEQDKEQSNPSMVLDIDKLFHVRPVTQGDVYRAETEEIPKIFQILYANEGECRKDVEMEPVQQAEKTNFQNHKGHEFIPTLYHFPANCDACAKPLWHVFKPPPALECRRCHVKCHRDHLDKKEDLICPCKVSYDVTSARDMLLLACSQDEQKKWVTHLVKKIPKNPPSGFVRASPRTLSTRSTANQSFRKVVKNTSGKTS
# Chain of Protein kinase C theta type (Homo sapiens) (Q04759 whole entry, looked up): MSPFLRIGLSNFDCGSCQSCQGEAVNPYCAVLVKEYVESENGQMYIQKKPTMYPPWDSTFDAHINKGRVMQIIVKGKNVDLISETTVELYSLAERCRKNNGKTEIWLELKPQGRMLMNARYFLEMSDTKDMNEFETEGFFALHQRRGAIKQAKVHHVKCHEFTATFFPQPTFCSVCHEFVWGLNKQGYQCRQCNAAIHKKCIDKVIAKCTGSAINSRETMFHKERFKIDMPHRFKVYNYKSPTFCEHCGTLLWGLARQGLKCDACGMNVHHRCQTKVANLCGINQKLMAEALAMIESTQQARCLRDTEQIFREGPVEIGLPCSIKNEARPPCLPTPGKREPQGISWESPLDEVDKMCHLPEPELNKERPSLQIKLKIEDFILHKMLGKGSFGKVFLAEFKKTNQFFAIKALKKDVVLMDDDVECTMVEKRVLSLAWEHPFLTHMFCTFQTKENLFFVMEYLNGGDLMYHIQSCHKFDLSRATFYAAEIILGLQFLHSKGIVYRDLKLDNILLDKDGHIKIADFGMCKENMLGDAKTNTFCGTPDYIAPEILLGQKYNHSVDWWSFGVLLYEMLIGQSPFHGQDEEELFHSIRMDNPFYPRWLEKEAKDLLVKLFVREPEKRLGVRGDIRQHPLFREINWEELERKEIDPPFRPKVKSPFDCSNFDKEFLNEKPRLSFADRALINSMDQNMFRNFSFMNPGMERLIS
# Chain of Protein kinase C beta type (Homo sapiens) (P05771 2-671 limits assumed): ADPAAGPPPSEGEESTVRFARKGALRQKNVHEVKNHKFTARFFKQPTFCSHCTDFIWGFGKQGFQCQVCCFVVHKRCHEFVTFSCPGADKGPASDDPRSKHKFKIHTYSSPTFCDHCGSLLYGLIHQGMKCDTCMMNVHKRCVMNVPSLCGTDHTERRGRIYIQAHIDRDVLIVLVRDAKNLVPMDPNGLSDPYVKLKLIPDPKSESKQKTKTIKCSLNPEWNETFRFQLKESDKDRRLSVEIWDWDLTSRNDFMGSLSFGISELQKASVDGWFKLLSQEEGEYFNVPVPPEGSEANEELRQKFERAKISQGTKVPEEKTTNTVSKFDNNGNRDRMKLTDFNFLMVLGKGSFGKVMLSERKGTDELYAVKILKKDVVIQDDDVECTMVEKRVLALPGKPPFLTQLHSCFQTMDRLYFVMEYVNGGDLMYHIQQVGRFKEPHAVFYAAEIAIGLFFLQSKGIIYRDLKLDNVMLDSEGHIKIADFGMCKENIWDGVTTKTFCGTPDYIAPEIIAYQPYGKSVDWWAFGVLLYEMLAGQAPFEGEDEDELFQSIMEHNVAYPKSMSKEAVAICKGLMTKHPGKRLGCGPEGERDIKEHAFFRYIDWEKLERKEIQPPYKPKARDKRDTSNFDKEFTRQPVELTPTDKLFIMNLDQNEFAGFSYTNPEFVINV
SMILES,inhibition [1],inhibition [2],inhibition [3],inhibition [4],inhibition [5],inhibition [6],inhibition [7],inhibition [8],inhibition [9],inhibition [10],inhibition [11],inhibition [12],inhibition [13],inhibition [14],inhibition [15],inhibition [16],inhibition [17],inhibition [18],inhibition [19],inhibition [20]
O=C1Nc2ccccc2/C1=C/Nc1ccc2[nH]c(=O)[nH]c2c1,4.72%,1.72%,0.7%,2.03%,4.75%,1.79%,2.19%,4.45%,16.5%,5.28%,14%,5.54%,11.7%,1.49%,6.34%,3.41%,13.8%,2.23%,8.47%,0.24%
COc1ccc2ncnc(Nc3ccc(OCc4ccccc4)cc3)c2c1,5.03%,0.61%,-0.95%,1.21%,1.19%,0.9%,1.9%,3.89%,3.35%,0.24%,2.88%,0.89%,2.6%,0.77%,1.95%,0.94%,2.5%,1.23%,1.9%,-0.05%
CCOc1nccc2c1nc(-c1nonc1N)n2CC,0.08%,3.07%,0.84%,2.98%,6.45%,3.06%,5.23%,3.37%,1.82%,1.9%,1.39%,3.3%,2.21%,4.09%,5.91%,8.5%,43.1%,3.1%,2.76%,2.91%
